PubChem BioAssay AID1159580 (chemical genetic matrix, 2015)
About 2,000 (36%) of roughly 5,500 compounds were called active. Another 18% or so got no clear call; they are omitted. No stated cut-off is given here; in the data, active means normalized growth mostly below about 0.91 (no sharp cut-off); inconclusive means no clear call, values can overlap the other calls; inactive means mostly above about 0.92. This is one part of the list.

Assay: chemical genetic growth profiling, strain panel (AID 1159580);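 further: tested at 20 µM; growth read once vehicle control cultures reached saturation at 30 °C; 1 = growth at the plate median or of vehicle wells; lower values mean less growth of the strain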
Settings: S. cerevisiae deletion strains, growth OD

Measured: normalized growth

CCC(C)c1ccccc1NC(=O)c1cc2cccc([N+](=O)[O-])c2[nH]1 (stereo unspecified)
inactive: locus YAR019C, strain CDC15, hits give low values 0.932 | locus YBL105C, strain PKC1, hits give low values 0.914 | locus YBR135W, strain CKS1, hits give low values 0.912 | locus YBR136W, strain MEC1, hits give low values 0.923 | locus YBR160W, strain CDC28, hits give low values 0.924 | locus YDL017W, strain CDC7, hits give low values 0.928 | locus YDL028C, strain MPS1, hits give low values 0.92 | locus YDL101C, strain DUN1, hits give low values 0.949 | locus YDL108W, strain KIN28, hits give low values 0.921 | locus YDL132W, strain cdc53, hits give low values 0.896 | locus YDL214C, strain PRR2, hits give low values 0.904 | locus YDR052C, strain DBF4, hits give low values 0.965 | locus YDR054C, strain cdc34, hits give low values 0.957 | locus YDR226W, strain ADK1, hits give low values 0.936 | locus YDR477W, strain SNF1, hits give low values 0.792 | locus YER123W, strain YCK3, hits give low values 0.851 | locus YER133W, strain GLC7, hits give low values 0.893 | locus YFL009W, strain cdc4, hits give low values 0.906 | locus YFL029C, strain CAK1, hits give low values 0.925 | locus YFR003C, strain YPI1, hits give low values 0.93 | locus YFR019W, strain FAB1, hits give low values 0.978 | locus YFR028C, strain CDC14, hits give low values 0.967 | locus YGR040W, strain KSS1, hits give low values 0.826 | locus YGR052W, strain FMP48, hits give low values 0.867 | locus YGR092W, strain DBF2, hits give low values 0.7 | locus YHR082C, strain KSP1, hits give low values 0.905 | locus YHR205W, strain SCH9, hits give low values 0.964 | locus YIL147C, strain SLN1, hits give low values 0.916 | locus YJL128C, strain PBS2, hits give low values 0.994 | locus YJL157C, strain FAR1, hits give low values 0.884 | locus YJR016C, strain ILV3, hits give low values 0.911 | locus YJR066W, strain TOR1 (second series), hits give low values 0.905 | locus YJR066W, strain TOR1, hits give low values 0.767 | locus YKL048C, strain ELM1, hits give low values 0.912 | locus YKL067W, strain YNK1, hits give low values 0.897 | locus YKL101W, strain HSL1, hits give low values 0.83 | locus YKL193C, strain SDS22, hits give low values 0.92 | locus YKL203C, strain TOR2, hits give low values 0.783 | locus YLR133W, strain CKI1, hits give low values 0.902 | locus YLR403W, strain SFP1, hits give low values 0.859 | locus YML070W, strain DAK1, hits give low values 0.846 | locus YMR001C, strain CDC5, hits give low values 0.917 | locus YMR205C, strain PFK2 (second series), hits give low values 0.894 | locus YMR277W, strain FCP1, hits give low values 0.921 | locus YNL006W, strain LST8, hits give low values 0.915 | locus YNL020C, strain ARK1, hits give low values 0.905 | locus YNL161W, strain CBK1, hits give low values 0.924 | locus YNL183C, strain NPR1, hits give low values 0.774 | locus YNL207W, strain RIO2, hits give low values 0.905 | locus YNL222W, strain SSU72, hits give low values 0.917 | locus YNL307C, strain MCK1 (second series), hits give low values 0.826 | locus YOL078W, strain AVO1, hits give low values 0.924 | locus YOL136C, strain PFK27, hits give low values 0.869 | locus YOR061W, strain CKA2, hits give low values 0.818 | locus YOR119C, strain RIO1, hits give low values 0.805 | locus YOR231W, strain MKK1, hits give low values 0.631 | locus YOR329C, strain SCD5, hits give low values 0.917 | locus YPL031C, strain PHO85, hits give low values 0.832 | locus YPL153C, strain RAD53, hits give low values 0.723 | locus YPL204W, strain HRR25, hits give low values 0.834 | locus YPL209C, strain IPL1, hits give low values 0.921 | locus YPR025C, strain CCL1, hits give low values 0.919 | locus YPR106W, strain ISR1, hits give low values 0.958 | locus YPR111W, strain DBF20, hits give low values 0.99 | strain NNK1, hits give low values 0.945 | strain TSCII, hits give low values 0.911
active: locus YHR030C, strain SLT2, hits give low values 0.543 | locus YHR079C, strain IRE1, hits give low values 0.219 | locus YJL095W, strain BCK1, hits give low values 0.266 | locus YLR113W, strain HOG1, hits give low values 0.656 | locus YPL256C, strain CLN2, hits give low values 0.785
